Results filed as inconclusive are left out. Entries that show only a call come without a potency. Active and inactive are the calls of the source. Unless noted, calls follow the shape of the full dose curve.
How the values were obtained:
[1] = qHTS assay for small molecule agonists of retinoid X receptor alpha signaling (AID 588544); conditions: HEK293T RXRa-UAS-bla, beta-lactamase reporter, 18 h; 530 nm emission
[2] = biological target: Retinoic acid receptor RXR-alpha (Homo sapiens) (UniProt P19793); experiment: as above; conditions: HEK293T RXRa-UAS-bla, beta-lactamase reporter, 18 h; series mostly up to 76.7 µM
Sequence of Retinoic acid receptor RXR-alpha (Homo sapiens) (P19793 whole entry, looked up): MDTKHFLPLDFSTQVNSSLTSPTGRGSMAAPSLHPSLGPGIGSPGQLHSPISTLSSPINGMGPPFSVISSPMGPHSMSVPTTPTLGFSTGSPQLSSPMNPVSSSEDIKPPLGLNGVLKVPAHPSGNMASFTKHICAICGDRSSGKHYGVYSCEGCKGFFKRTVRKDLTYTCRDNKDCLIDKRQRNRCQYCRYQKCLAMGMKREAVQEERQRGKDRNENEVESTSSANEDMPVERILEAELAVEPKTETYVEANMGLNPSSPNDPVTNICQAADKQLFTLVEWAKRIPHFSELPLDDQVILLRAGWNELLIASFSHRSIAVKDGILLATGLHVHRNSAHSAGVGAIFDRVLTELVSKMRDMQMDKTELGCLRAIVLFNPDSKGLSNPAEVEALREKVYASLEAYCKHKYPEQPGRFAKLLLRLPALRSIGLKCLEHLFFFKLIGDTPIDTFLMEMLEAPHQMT

[3] = biological target: Thyroid hormone receptor beta (Homo sapiens) (UniProt P10828); experiment: qHTS assay for small molecule agonists of thyroid hormone receptor beta signaling (AID 588545); conditions: TR-UAS-bla GripTite HEK 293, beta-lactamase ratio, agonist mode, 18 h, percent of T3 response, DMSO as zero; series mostly up to 76.7 µM
Sequence of Thyroid hormone receptor beta (Homo sapiens) (P10828 whole entry, looked up): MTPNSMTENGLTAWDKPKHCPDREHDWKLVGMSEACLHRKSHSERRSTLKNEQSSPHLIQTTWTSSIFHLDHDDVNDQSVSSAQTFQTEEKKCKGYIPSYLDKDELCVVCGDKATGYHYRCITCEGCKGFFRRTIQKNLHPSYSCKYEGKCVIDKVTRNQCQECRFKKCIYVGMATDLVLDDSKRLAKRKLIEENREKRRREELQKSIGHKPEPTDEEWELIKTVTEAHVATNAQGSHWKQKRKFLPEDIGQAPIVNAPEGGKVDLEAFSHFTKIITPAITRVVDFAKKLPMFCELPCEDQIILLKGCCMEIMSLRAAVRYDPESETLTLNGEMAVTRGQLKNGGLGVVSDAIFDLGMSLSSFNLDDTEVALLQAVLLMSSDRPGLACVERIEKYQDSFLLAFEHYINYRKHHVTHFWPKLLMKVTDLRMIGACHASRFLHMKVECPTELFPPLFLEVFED
In short: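 Cells (2500/well) were seeded, incubated 4 hrs at 37 C, dosed with a compound series, incubated 18 hrs, loaded with CCF4 dye for 2 hrs at RT, then read for fluorescence. Data were scaled between DMSO (0%) and 10 nM T3 (100%).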

[4] = qHTS assay for small molecule antagonists of retinoid X receptor alpha signaling (AID 588546; active = well fitted inhibition curve with a large enough effect in the signal ratio, with a control signal flat, not every such curve was filed as active; the % refers to the signal ratio;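 also: cells stimulated with 9-cis-retinoic acid as agonist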); conditions: HEK293T RXRa-UAS-bla, beta-lactamase ratio, antagonist mode; measured here: W530 green channel, cytotoxicity proxy
In short: (§1)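 Beta-lactamase reporter inhibition, read as CCF4 fluorescence ratio (ex 405, em 460/530 nm) after 2 h at RT. HEK293T UAS-bla cells, 2500/well, were stimulated with 9-cis-RA at 500 or 100 nM final alongside test compound for 18 h at 37 C.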

[5] = biological target: Retinoic acid receptor RXR-alpha (Homo sapiens) (UniProt P19793); experiment: as above; conditions: HEK293T RXRa-UAS-bla, beta-lactamase ratio, antagonist mode
In short: as §1

[6] = biological target: Thyroid hormone receptor beta (Homo sapiens) (UniProt P10828); experiment: qHTS assay for small molecule antagonists of thyroid hormone receptor beta signaling (AID 588547; active = well fitted inhibition curve with a large enough effect in the signal ratio, with a control signal flat, not every such curve was filed as active; the % refers to the signal ratio;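 also: cells stimulated with 0.4 nM T3 agonist during compound exposure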); conditions: TR-UAS-bla HEK293, beta-lactamase ratio, antagonist mode, 18 h
In short: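 Inhibition of T3-driven (0.4nM final) beta-lactamase reporter activity was measured over 0.59 nM to 92 uM compound after 18 h at 37 C. The cells were GripTite HEK293 TR-UAS-bla in charcoal/dextran-stripped serum, with CCF4 ratio read-out and IC50 from Hill fits.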

[7] = biological target: Voltage-gated inwardly rectifying potassium channel KCNH2 (Homo sapiens) (UniProt Q12809); experiment: qHTS Assay for Small Molecule Inhibitors of the Human hERG Channel Activity (AID 588834; active = well fitted curve in the direction sought with a large enough effect; an effect the other way counts as inactive or inconclusive;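 also: top concentration of the series differs between compounds; lower thallium flux fluorescence means stronger hERG block; nearly all actives have a fitted effect of over 50% in size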); conditions: U2OS BacMam hERG, FluxOR thallium flux fluorescence; series mostly up to 92.2 µM
Sequence of Voltage-gated inwardly rectifying potassium channel KCNH2 (Homo sapiens) (Q12809 whole entry, looked up): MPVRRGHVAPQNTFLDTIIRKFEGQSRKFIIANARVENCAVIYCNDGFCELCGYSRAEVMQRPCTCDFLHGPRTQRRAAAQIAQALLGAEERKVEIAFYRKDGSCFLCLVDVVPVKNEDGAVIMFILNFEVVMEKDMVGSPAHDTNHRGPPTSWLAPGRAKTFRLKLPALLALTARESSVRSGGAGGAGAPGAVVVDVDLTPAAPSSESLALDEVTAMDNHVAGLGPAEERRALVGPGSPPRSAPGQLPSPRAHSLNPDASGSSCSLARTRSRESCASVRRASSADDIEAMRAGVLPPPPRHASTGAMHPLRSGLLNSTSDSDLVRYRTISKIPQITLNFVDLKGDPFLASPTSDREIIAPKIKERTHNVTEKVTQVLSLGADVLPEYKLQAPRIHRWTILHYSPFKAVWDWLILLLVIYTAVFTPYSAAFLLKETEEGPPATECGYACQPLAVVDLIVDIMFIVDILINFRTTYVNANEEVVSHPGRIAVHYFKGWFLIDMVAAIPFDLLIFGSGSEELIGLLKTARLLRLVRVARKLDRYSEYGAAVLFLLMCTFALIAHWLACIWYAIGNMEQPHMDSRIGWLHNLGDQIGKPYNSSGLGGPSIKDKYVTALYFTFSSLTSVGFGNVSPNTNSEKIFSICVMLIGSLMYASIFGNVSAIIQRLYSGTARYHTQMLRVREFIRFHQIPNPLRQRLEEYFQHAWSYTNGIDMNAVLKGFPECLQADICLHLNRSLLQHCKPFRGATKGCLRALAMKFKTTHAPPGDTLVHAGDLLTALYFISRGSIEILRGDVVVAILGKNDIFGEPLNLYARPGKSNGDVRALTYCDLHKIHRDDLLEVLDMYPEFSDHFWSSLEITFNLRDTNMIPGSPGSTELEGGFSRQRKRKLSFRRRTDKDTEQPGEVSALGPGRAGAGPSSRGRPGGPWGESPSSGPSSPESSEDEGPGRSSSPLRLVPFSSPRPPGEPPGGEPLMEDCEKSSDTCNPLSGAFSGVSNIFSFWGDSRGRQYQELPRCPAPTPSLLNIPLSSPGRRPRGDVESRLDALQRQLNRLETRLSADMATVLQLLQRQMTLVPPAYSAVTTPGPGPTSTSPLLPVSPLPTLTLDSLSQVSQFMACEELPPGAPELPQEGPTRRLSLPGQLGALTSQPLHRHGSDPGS
In short: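 Homogeneous FluxOR thallium flux assay using hERG-expressing U2OS cells (BacMam). Compound treatment about 10 minutes preceded stimulation; reduced fluorescence taken as channel block.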

[8] = qHTS assay for small molecule agonists of the antioxidant response element (ARE) signaling pathway (AID 651741; active = well fitted activation curve with a large enough effect in the signal ratio; the % refers to the signal ratio); conditions: HepG2 ARE-bla reporter, beta-lactamase FRET ratio, 16 h; series mostly up to 96 µM
In short: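 Beta-lactamase reporter under ARE control in HepG2 cells, 2,000 per well, was induced by 16 h compound treatment at 37 C. Read-out was fluorescence from LiveBLAzer B/G FRET substrate after 2 h at room temperature.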

[9] = qHTS assay for small molecule activators of the p53 signaling pathway (AID 651743; active = well fitted activation curve with a large enough effect in the signal ratio, not every such curve was filed as active; the % refers to the signal ratio); conditions: HCT-116 p53RE-bla, beta-lactamase FRET ratio, 16 h; stronger effect = higher value
In short: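 After 16 hours compound treatment at 37 C, HCT-116 cells stably expressing p53RE-driven beta-lactamase were loaded with LiveBLAzer B/G FRET substrate for 2 hours at room temperature. Fluorescence intensity served as the p53 activation read-out.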

[10] = qHTS assay for small molecule activators of the nuclear factor-kappa B (NF-kB) signaling pathway (AID 651749; active = well fitted activation curve with a large enough effect in the signal ratio; the % refers to the signal ratio); conditions: NF-kB-bla ME-180 cells, beta-lactamase FRET ratio, 16 h; stronger effect = higher value
In short: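 Activation measured after 16 hr compound treatment at 37C, 5% CO2, of 2,000 ME-180 cells/well stably expressing an NF-kB response element–driven beta-lactamase reporter, via FRET-disruption fluorescence.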

[11] = qHTS assay for small molecule disruptors of the mitochondrial membrane potential - 1 hr assay (AID 651754); conditions: series mostly up to 92.2 µM; also: nearly all actives have a fitted effect of over 35% in size
In short: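 Loss of mitochondrial potential shifts the cationic dye from red mitochondrial aggregates to green cytoplasmic monomers. Cells (HepG2) are treated with compound for 1 hr before a 30 min dye incubation at 37C.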

[12] = qHTS assay for small molecule disruptors of the mitochondrial membrane potential - 5 hr assay (AID 651755); conditions: JC-1-type ratio dye; series mostly up to 92.2 µM; also: nearly all actives have a fitted effect of over 40% in size
In short: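 Membrane-potential dye readout: red aggregate (540 ex/590 em) versus green monomer (490 ex/535 em) fluorescence after 30 min dye loading, following 5 hr compound exposure at 37C of overnight-plated HepG2 cells.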

[13] = biological target: Tumor necrosis factor (Homo sapiens) (UniProt P01375); experiment: qHTS assay to identify small molecules that stimulate Tumor Necrosis Factor-alpha (TNF-alpha) secretion (AID 651757; active = well fitted curve in the direction sought with a large enough effect in the signal ratio; the % refers to the signal ratio); conditions: Human cells, HTRF 665/615 ratio; series mostly up to 92.2 µM
Sequence of Tumor necrosis factor (Homo sapiens) (P01375 whole entry, looked up): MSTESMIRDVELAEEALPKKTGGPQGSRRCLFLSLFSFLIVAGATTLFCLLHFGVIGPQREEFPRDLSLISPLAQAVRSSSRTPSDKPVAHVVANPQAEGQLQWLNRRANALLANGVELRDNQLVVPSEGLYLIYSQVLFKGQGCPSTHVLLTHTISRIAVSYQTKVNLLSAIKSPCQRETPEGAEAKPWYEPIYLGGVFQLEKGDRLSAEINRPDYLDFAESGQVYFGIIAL
In short: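 Human monocytic THP-1 cells are plated, treated with compound and held at 37 C for 17 hrs. Labeled anti-TNF-alpha antibody mixture is then added; after 3 hr at room temperature, TR-FRET signal reports secreted TNF-alpha.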

[14] = qHTS assay for environmental chemicals that activate the Aryl hydrocarbon Receptor (AhR) signaling pathway (AID 651777; active = well fitted curve in the direction sought with a large enough effect; an effect the other way counts as inactive or inconclusive; also: nearly all actives have a fitted effect of over 15% in size); conditions: 1A2-DRE human hepatoma cells, luciferase, 24 h; activation: stronger effect = higher value
In short: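 Quantitative HTS in stably transfected human liver-derived cells whose luciferase gene sits downstream of the CYP1A2 promoter and dioxin response element. After 24 hr exposure at 37 C, One-Glo luminescence was measured.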

[15] = biological target: Peroxisome proliferator-activated receptor alpha (Homo sapiens) (UniProt Q07869); experiment: qHTS assay for small molecule agonists of the peroxisome proliferator-activated receptor alpha (PPARalpha) signaling pathway (AID 651778; active = well fitted curve in the direction sought with a large enough effect; an effect the other way counts as inactive or inconclusive); conditions: PathHunter PPARalpha complementation, chemiluminescence, 6 h; stronger effect = higher value
Sequence of Peroxisome proliferator-activated receptor alpha (Homo sapiens) (Q07869 whole entry, looked up): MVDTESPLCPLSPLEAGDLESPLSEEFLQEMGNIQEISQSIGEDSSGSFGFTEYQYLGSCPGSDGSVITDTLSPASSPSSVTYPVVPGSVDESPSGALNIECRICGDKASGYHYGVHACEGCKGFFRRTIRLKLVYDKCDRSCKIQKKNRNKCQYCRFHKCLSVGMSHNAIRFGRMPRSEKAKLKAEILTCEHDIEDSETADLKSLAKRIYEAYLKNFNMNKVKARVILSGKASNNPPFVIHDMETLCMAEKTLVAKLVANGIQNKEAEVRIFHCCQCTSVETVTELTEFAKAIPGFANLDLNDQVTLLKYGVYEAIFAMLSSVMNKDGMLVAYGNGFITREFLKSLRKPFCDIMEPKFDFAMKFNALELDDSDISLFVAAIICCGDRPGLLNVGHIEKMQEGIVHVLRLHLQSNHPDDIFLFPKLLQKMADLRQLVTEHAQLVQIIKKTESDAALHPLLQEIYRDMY
In short: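 Chemiluminescence from complemented enzyme reported PPARalpha activation in cells after 6 hr of compound treatment at 37 C. The detection reagent was incubated for 60 min at room temperature, and compounds were scored as agonists.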

[16] = biological target: Nuclear receptor ROR-gamma (Homo sapiens) (UniProt P51449); experiment: qHTS assay for small molecule antagonists of the retinoid-related orphan receptor gamma (ROR-gamma) signaling pathway (AID 651802; active = well fitted curve in the direction sought with a large enough effect; an effect the other way counts as inactive or inconclusive;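 also: CHO cells with doxycycline-induced ROR-gamma expression; nearly all actives have a fitted effect of over 60% in size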); conditions: ROR-gamma antagonist cell reporter assay; series mostly up to 92.2 µM
Sequence of Nuclear receptor ROR-gamma (Homo sapiens) (P51449 whole entry, looked up): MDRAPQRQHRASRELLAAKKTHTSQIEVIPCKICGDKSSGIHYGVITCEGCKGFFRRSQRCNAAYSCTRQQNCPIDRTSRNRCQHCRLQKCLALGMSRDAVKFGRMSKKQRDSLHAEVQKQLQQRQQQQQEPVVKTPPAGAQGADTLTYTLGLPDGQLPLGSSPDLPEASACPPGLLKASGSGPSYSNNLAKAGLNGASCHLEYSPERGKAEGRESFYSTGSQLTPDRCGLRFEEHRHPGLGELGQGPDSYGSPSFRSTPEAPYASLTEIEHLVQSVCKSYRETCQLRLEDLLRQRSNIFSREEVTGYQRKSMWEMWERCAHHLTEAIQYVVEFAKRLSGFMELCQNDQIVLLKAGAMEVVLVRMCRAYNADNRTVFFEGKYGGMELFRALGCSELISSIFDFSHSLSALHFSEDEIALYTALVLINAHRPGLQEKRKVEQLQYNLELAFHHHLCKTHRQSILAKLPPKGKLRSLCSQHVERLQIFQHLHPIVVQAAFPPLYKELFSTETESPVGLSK
In short: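 Steps: cells dispensed; compound or DMSO transferred by pin tool; doxycycline added to induce the ROR response element-driven luciferase; plates held 16hr at 37C; ONE-Glo added and luminescence measured.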

[17] = qHTS assay for small molecule agonists of the antioxidant response element (ARE) signaling pathway measured by Nrf2-dependant transcriptional activity (AID 720636; active = well fitted curve in the direction sought with a large enough effect in the repeat runs; an effect the other way counts as inactive or inconclusive); conditions: ARE-luc HepG2, Nrf2 luciferase reporter, 16 h; series mostly up to 92.4 µM
In short: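 Quantitative HTS format in HepG2 cells stably expressing an ARE-luciferase reporter; 16 hr compound treatment at 37 C, luciferase signal detected with ONE-Glo.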

[18] = qHTS assay for small molecule antagonists of the retinoid-related orphan receptor gamma (ROR-gamma) signaling pathway - cell viability counter screen (AID 720652; active = well fitted curve in the direction sought with a large enough effect in the repeat runs; an effect the other way counts as inactive or inconclusive;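 also: CHO reporter cells with doxycycline-induced ROR-gamma expression; compound exposure lasted 16 hr before ATP read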); conditions: RORgamma reporter cell line viability counter screen; series mostly up to 92.2 µM
In short: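 Steps: seed CHO cells bearing TET-inducible ROR and ROR response element-luciferase; rest 5 hr at 37 C; add compound, then doxycycline; incubate 16 hr; add CellTiter-Glo and read luminescence as ATP-based viability.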

[19] = qHTS assay for small molecule agonists of the antioxidant response element (ARE) signaling pathway measured by Nrf2-dependant transcriptional activity - cell viability counter screen (AID 720653; active = well fitted curve in the direction sought with a large enough effect in the repeat runs; an effect the other way counts as inactive or inconclusive); conditions: ARE-bla HepG2 viability, CellTiter-Glo ATP luminescence, 16 h; stronger effect = lower value
In short: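 Cytotoxicity counter screen: intracellular ATP quantified by CellTiter-Glo luminescence in the same ARE-bla HepG2 plates, after 16 h compound exposure and a 2 h beta-lactamase substrate step.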

[20] = qHTS assay to identify small molecules that stimulate interleukin-8 (IL-8) secretion (AID 651758; active = well fitted activation curve with a large enough effect in the signal ratio; the % refers to the signal ratio); conditions: HTRF ratio (665/615); series mostly up to 92.2 µM
In short: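 Secreted IL-8 measured homogeneously by TR-FRET (two labelled anti-IL-8 antibodies, 1-3 h at room temperature) after a 16 h, 37 C compound treatment of THP-1 cells at 2000 cells/well.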

With `Cc1cccc2ccccc12` the max response [1] was -13.1%, the outcome [2] was “inactive” and the outcome [3] was “inactive”. For the same compound, the max response [4] was -10.1%, the max response [5] was 0.915% (inactive) and the activity change % (negative = inhibition) [6] was 12.2% (inactive). For the same compound, the Potency [7] was “inactive”, the Potency [8] was “inactive” and the activation [9] was -1.93% (inactive). The activation [10] was -1.12% (inactive), the Potency [11] was “inactive” and the Potency [12] was “inactive”. The Potency [13] was “inactive”, the activation [14] was -0.124% (inactive) and the max response [15] was -1.89% (inactive). The Potency [16] was “inactive”, the outcome [17] was “inactive” and the Potency [18] was “inactive”. For the same compound, the max response [19] was -3.61% (inactive).
In the case of `C/C=C(/C)C#N`, the max response [1] is reported as -23.6%, the outcome [2] is reported as “inactive” and the outcome [3] is reported as “inactive”. The max response [4] was 0.293%, the max response [5] was 32% (inactive) and the activity change % (negative = inhibition) [6] was 15% (inactive). For the same compound, the Potency [7] was “inactive”, the Potency [8] was “inactive” and the activation [9] was -0.853% (inactive). For the same compound, the activation [10] was -0.053% (inactive), the Potency [11] was “inactive” and the Potency [12] was “inactive”. The Potency [13] was “inactive”, the activation [14] was 1.73% (inactive) and the max response [15] was -2.14% (inactive). The Potency [16] was “inactive”, the outcome [17] was “inactive” and the max response [19] was -5.17% (inactive).
For `CN(C)CCCCl`, the max response [1] was -11.7%, the outcome [2] was “inactive” and the outcome [3] was “inactive”. For the same compound, the max response [4] was -4.19%, the max response [5] was -2.2% (inactive) and the activity change % (negative = inhibition) [6] was 10.5% (inactive). The Potency [7] was “inactive”, the Potency [8] was “inactive” and the activation [9] was -1.08% (inactive). For the same compound, the activation [10] was 0.444% (inactive), the Potency [11] was “inactive” and the Potency [12] was “inactive”. The Potency [13] was “inactive”, the Potency [16] was “inactive” and the outcome [17] was “inactive”. The Potency [18] was “inactive” and the max response [19] was 19.9% (inactive).
With `O=C(O)CNC(=O)c1ccc(CO)o1` the max response [1] was -18.2%, the outcome [2] was “inactive” and the outcome [3] was “inactive”. For the same compound, the max response [4] was 2.84%, the max response [5] was -8.36% (inactive) and the activity change % (negative = inhibition) [6] was -8.36% (inactive). The Potency [7] was “inactive”, the Potency [8] was “inactive” and the activation [9] was -3.47% (inactive). For the same compound, the activation [10] was 0.936% (inactive), the Potency [11] was “inactive” and the Potency [12] was “inactive”. The Potency [13] was “inactive”, the activation [14] was -1.34% (inactive) and the Potency [16] was “inactive”. The outcome [17] was “inactive”, the Potency [18] was “inactive” and the max response [19] was -15.7% (inactive).
In the case of `CCOc1ccccc1N`, the max response [1] is reported as 0.0722%, the outcome [2] is reported as “inactive” and the outcome [3] is reported as “inactive”. For the same compound, the max response [4] was -5.65%, the max response [5] was 20.5% (inactive) and the activity change % (negative = inhibition) [6] was -11.6% (inactive). For the same compound, the Potency [7] was “inactive”, the Potency [8] was “inactive” and the activation [9] was -1.62% (inactive). The activation [10] was -1.4% (inactive), the Potency [11] was “inactive” and the Potency [12] was “inactive”. The Potency [13] was “inactive”, the Potency [20] was “inactive” and the activation [14] was -0.265% (inactive). The max response [15] was -0.0098% (inactive), the Potency [16] was “inactive” and the outcome [17] was “inactive”. For the same compound, the Potency [18] was “inactive” and the max response [19] was 12.7% (inactive).
For `O=[N+]([O-])c1cccc(Cl)c1`, the max response [1] was -8.32%, the outcome [2] was “inactive” and the outcome [3] was “inactive”. For the same compound, the max response [4] was -3.93%, the max response [5] was 7.77% (inactive) and the activity change % (negative = inhibition) [6] was -12.9% (inactive). For the same compound, the Potency [7] was “inactive”, the Potency [8] was “inactive” and the activation [9] was -3.73% (inactive). The activation [10] was 0.464% (inactive), the Potency [11] was “inactive” and the Potency [12] was “inactive”. For the same compound, the Potency [13] was “inactive”, the activation [14] was 0.317% (inactive) and the max response [15] was -3.34% (inactive). For the same compound, the Potency [16] was “inactive”, the outcome [17] was “inactive” and the Potency [18] was “inactive”. For the same compound, the max response [19] was -6.97% (inactive).

Source: PubChem BioAssay (NCATS)
